# Laboratory results: ChEMBL document CHEMBL3988442, “University of Dundee, Small-Polar-MMV Screening Library” (2021)
# For part of these data: Measured potencies and affinities stand elsewhere.
# Tests used:
# Set-up in all cases: scale not given: direction of the effect not stated beside the values
# [1] = target: Protein translocase subunit SecA (Escherichia coli (strain K12)) (UniProt P10408); experiment: Assay to Identify E. coli SecA ATPase Inhibitors; assay type: functional; details: 30 µM
# Sequence of Protein translocase subunit SecA (Escherichia coli (strain K12)) (P10408 whole entry): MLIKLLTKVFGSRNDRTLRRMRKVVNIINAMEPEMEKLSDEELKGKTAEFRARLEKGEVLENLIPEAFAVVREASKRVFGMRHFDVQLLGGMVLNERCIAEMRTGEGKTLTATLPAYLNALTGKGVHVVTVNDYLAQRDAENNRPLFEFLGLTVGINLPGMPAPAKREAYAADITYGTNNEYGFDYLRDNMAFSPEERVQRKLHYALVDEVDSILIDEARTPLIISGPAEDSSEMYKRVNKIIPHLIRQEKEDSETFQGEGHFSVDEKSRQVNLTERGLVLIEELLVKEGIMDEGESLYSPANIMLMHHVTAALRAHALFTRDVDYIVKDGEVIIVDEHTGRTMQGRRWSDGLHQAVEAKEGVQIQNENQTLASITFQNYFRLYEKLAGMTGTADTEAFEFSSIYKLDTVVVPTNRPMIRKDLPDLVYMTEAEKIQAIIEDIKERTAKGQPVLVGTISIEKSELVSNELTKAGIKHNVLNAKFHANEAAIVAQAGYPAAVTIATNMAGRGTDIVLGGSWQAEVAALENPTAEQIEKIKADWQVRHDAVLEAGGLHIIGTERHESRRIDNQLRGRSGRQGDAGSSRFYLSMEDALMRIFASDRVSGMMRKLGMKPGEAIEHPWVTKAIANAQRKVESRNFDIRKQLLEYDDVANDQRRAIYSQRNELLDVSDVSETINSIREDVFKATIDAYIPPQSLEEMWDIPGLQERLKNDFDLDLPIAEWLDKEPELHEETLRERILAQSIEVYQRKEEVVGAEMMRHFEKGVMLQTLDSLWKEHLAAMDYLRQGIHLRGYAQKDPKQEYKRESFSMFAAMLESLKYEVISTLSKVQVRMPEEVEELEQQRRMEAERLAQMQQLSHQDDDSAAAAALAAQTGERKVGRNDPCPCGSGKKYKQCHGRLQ
# [2] = target: T1, Ubiquitin-activating enzyme e1, putative (Leishmania donovani (strain BPK282A1)) (UniProt E9BSI1); experiment: Leishmania donovani Ubiquitin Activating Enzyme (LdE1); assay type: functional; details: 30 µM
# T1 sequence (whole entry): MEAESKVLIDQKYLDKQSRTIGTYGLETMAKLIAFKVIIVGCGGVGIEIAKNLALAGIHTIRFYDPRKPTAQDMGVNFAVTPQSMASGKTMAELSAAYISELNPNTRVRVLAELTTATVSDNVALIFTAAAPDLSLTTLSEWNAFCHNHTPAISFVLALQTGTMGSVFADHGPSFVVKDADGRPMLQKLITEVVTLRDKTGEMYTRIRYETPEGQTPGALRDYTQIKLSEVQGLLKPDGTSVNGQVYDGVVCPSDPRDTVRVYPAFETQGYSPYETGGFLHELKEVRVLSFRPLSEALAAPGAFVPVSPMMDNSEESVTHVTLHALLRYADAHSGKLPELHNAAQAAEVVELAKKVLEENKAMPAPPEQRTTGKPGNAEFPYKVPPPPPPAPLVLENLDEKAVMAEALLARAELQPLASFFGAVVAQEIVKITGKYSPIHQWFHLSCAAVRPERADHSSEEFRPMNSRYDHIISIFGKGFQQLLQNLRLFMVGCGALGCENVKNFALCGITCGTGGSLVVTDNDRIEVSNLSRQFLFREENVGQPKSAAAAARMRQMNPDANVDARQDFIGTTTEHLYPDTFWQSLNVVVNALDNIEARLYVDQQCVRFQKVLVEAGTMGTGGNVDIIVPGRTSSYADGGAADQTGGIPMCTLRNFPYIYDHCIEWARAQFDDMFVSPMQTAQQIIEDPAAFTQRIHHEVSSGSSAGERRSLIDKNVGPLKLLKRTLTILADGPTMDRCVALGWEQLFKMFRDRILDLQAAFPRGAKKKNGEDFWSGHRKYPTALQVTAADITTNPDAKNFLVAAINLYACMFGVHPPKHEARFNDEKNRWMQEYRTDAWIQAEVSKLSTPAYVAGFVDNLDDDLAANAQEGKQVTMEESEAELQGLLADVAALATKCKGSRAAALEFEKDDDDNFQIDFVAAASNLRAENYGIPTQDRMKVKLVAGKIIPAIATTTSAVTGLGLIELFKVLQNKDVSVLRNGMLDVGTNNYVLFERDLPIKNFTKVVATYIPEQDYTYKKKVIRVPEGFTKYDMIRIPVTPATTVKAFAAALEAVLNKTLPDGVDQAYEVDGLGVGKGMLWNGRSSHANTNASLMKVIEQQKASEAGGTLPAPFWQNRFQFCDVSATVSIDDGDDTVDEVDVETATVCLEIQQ
# [3] = target: Sialic acid-binding Ig-like lectin 9 (Homo sapiens) (UniProt Q9Y336); experiment: Hs-Siglec9 ALPHAscreen SOP 20170721; details: 10 µM
# Sequence of Sialic acid-binding Ig-like lectin 9 (Homo sapiens) (Q9Y336 whole entry): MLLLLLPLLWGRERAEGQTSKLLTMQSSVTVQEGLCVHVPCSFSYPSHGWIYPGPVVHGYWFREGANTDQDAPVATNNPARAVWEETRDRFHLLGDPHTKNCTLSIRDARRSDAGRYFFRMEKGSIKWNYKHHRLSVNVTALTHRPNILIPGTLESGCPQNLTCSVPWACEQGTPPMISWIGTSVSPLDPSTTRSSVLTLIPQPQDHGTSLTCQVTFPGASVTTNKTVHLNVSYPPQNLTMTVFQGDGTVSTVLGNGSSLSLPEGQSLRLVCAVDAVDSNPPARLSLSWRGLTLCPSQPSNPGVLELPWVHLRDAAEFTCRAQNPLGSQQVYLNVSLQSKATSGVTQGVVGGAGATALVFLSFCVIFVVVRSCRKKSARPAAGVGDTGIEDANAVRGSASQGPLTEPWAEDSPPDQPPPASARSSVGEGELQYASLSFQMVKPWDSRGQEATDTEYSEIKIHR
# Trypanosoma cruzi = experiment: Trypanosoma cruzi phosphomannomutase and mannose-1-phosphate guanylyltransferase assay; assay type: functional; details: 10 µM
# [4] = target: T2, Arginase-2, mitochondrial (Homo sapiens) (UniProt P78540); experiment: in vitro enzyme assay to detect the production of urea directly proportional to the activity of Arginase II; assay type: functional; details: 33.3 µM; further: in the data most compounds retested in dose-response had high values
# T2 sequence (whole entry): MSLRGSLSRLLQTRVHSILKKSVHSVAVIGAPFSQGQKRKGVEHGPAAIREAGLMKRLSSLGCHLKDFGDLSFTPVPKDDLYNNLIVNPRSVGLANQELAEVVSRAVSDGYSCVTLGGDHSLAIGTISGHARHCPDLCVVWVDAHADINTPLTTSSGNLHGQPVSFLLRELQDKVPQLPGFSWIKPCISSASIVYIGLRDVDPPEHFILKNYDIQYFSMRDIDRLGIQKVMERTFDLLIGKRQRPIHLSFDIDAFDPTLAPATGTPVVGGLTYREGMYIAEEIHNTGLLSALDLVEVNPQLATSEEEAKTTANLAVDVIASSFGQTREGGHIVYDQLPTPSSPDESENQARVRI
# [5] = target: T3, Proteasome subunit beta (Trypanosoma cruzi) (UniProt O96673); experiment: Trypanosoma cruzi proteasome chymotrypsin-like activity (TcProtChymo) assay.; further: in the data most compounds retested in dose-response had high values; assay type: functional; details: 9.37 µM
# T3 sequence (whole entry): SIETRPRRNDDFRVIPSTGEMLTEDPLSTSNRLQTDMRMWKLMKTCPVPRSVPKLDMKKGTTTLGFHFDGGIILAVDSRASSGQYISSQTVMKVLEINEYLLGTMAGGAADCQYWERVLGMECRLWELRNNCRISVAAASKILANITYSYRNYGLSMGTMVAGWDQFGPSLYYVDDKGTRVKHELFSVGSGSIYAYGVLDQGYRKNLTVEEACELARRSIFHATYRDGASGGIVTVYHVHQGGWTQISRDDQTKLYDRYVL
# Homo sapiens = species: Homo sapiens; experiment: To identify inhibition of the IFN signalling (Jak-Stat) pathway via expression of an eGFP reporter gene under the control of an IFN-stimulated response element (ISRE) containing MxA promoter.; assay type: functional; details: 30 µM
# [6] = target: T4, Tyrosyl-tRNA synthetase, putative (Trypanosoma cruzi (strain CL Brener)) (UniProt Q4DSP6); experiment: Trypanosoma cruzi tyrosyl tRNA synthetase (TcYRS) _High Tyrosine SOP; assay type: functional; details: 30 µM; further: in the data most compounds retested in dose-response had high values
# T4 sequence (whole entry): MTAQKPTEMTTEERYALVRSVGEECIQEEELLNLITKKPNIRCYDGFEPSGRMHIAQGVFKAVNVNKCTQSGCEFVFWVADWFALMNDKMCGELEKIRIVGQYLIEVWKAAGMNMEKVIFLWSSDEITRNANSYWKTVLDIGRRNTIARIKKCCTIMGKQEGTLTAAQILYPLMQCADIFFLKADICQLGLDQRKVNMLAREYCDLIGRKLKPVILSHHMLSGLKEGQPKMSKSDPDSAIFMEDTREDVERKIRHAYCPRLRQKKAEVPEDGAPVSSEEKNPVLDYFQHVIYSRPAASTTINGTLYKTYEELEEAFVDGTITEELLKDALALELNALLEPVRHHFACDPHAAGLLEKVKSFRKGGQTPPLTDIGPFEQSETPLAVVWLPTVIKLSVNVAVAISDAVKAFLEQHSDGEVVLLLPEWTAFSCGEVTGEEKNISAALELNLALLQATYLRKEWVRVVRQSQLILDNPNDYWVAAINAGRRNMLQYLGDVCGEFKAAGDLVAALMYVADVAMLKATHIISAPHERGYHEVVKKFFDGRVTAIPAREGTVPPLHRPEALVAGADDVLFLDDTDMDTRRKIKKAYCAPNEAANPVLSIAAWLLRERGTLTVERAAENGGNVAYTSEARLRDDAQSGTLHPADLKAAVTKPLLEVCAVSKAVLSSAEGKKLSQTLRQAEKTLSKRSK
# [7] = target: T4, Tyrosyl-tRNA synthetase, putative (Trypanosoma cruzi (strain CL Brener)); experiment: Trypanosoma cruzi tyrosyl tRNA synthetase (TcYRS) SOP; assay type: functional; details: 30 µM
# [8] = target: Chromo domain-containing protein 1 (Saccharomyces cerevisiae (strain ATCC 204508 / S288c) (Baker's yeast)) (UniProt P32657); experiment: ScCHD-1 Enzyme Inhibition Assay; assay type: functional; details: 30 µM; further: in the data most compounds retested in dose-response had high values
# Sequence of Chromo domain-containing protein 1 (Saccharomyces cerevisiae (strain ATCC 204508 / S288c) (Baker's yeast)) (P32657 whole entry, the tested form may be a part): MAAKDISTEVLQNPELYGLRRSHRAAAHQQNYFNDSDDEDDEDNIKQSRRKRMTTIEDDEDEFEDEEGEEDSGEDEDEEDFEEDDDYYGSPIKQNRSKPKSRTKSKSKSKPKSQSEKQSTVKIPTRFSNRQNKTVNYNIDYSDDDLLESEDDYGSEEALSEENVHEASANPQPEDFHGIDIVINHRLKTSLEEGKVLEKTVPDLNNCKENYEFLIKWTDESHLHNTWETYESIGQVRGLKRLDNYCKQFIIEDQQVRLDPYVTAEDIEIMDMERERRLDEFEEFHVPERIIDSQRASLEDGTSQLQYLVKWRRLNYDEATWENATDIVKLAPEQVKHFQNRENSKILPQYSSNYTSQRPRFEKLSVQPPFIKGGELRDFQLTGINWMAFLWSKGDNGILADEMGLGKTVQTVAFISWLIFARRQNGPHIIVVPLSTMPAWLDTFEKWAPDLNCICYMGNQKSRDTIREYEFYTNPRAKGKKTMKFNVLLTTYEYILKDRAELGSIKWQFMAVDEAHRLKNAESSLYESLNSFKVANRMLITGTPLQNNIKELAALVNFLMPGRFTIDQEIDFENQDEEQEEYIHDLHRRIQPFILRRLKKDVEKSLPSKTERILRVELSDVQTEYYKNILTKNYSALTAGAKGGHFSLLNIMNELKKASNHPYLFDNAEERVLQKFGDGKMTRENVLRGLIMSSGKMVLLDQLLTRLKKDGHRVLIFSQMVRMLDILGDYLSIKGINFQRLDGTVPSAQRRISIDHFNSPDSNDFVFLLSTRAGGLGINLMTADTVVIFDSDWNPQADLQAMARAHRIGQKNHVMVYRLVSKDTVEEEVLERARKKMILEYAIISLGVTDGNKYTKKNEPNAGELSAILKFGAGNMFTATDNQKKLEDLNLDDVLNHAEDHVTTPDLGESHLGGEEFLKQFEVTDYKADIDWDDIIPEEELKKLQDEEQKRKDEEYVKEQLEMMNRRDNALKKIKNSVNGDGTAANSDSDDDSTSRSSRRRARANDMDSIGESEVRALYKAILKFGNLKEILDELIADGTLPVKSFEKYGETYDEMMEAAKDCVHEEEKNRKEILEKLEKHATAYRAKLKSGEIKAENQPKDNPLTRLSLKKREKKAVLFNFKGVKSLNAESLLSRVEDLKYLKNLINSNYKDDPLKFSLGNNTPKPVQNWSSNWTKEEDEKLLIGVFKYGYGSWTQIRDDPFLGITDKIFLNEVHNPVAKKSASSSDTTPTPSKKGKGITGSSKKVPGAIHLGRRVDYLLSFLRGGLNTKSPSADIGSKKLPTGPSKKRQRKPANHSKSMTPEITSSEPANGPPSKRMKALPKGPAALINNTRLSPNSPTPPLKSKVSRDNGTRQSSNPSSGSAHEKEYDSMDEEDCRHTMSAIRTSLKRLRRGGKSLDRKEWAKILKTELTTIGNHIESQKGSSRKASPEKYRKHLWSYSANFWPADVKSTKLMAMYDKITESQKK
Structure (SMILES),Percent Effect [1] [%],Percent Effect [2] [%],Percent Effect [3] [%],Percent Effect (Trypanosoma cruzi) [%],Percent Effect [4] [%],Percent Effect [5] [%],Percent Effect (Homo sapiens) [%],Percent Effect [6] [%],Percent Effect [7] [%],Percent Effect [8] [%]
O=C(c1cc(C2CC2)on1)N1CC[C@]2(C[C@H](Oc3cccnc3)CO2)C1,-7.12,1.3,-0.278,6.52,-12.2,6.27,-3.24,1.58,5.13,0.522
Cn1cc(C(=O)N2CCCC(Cc3nccs3)C2)cn1 (stereo not given),-2.98,12,-0.254,-2.96,3.54,7.55,6.88,2.12,15,-16.3
CCNC(=O)c1ccc(CNCc2c(C)nn(C)c2N(C)C)cc1,-4.63,21.3,1.18,5.62,-0.444,22.3,2.98,4.74,12.8,-11.6
CN(C)CC1CN(Cc2ccsc2)Cc2nccn2C1 (stereo not given),-3.4,6.49,-4.24,-1.85,3.24,18.4,-9.26,8.95,12.8,6.09
Cc1ccccc1N1CC2(CCN(S(=O)(=O)C3CC3)C2)CC1=O (stereo not given),0.787,16.9,-5.74,-5.07,4.57,17.4,11.8,3.87,10,-8.76
O=C(CO)N1CCc2onc(Cn3cccn3)c2C1,-5.41,3.9,3.29,1.27,-1.62,7.5,-4.61,2.63,5.13,0.404
Cc1ccc(S(=O)(=O)N2CCC3(CC(C(=O)NCC4CC4)=NO3)C2)cc1 (stereo not given),-5.9,6.49,-4.73,-4.38,0,18.3,5.59,1.58,7.69,-3.09
CCN(C)c1ncnc2c1CCN(Cc1ccoc1)CC2,-6.65,19.5,-3.79,8.86,-7.69,18.8,-6.57,3.68,15.4,-1.25
CC(=O)N1CCC2(CCN(C(=O)c3ccc(C)c(C(F)(F)F)c3)CC2)C1,-3.18,14.3,1.63,-7.69,7.29,19.5,17.8,7.89,0,-3.98
CCOc1ncccc1CNC(=O)Nc1ccc(N(C)C)nc1,-5.71,2.6,-6.42,-9.89,-2.66,15.3,13.9,0.98,4.71,-9.6
CC(C)NC(=O)[C@@H](NC(=O)N1CCN(c2ccc(Cl)cc2)CC1)C(C)C,-9.49,-5.41,-0.377,-3.78,-3.85,12.2,31.6,0.532,-4.88,-2.5
Cc1ccc(C(=O)N2CCC3(CC2)CC(N2CCCC2)C3)cc1,-4.52,11.7,1.16,-0.75,1.83,7.12,-12.1,8.7,12.5,-4.42
Cn1cc(C(=O)NC2CCN(Cc3ccn(C)c(=O)c3)CC2)cn1,-0.0592,-7.69,-4.2,-1.41,4.51,3.67,26.8,-1.44,-3.61,-4.65
CC(Nc1cccc(CN2CCOC2=O)c1)C(=O)NC(N)=O (stereo not given),-7.02,15.4,-17.4,13.1,-4.1,7.76,15.9,8.13,18.1,17.9
COc1ccccc1-c1cc(C(F)(F)F)c2c(C)nn(CC(=O)O)c2n1,5.48,14.7,-8.22,-2.56,6.64,11.5,26.5,-13.8,-17.5,-17.5
CC(C)(C)c1cn2nc(N3CCOC(Cn4cncn4)C3)sc2n1 (stereo not given),-1.88,23.1,-8.45,7.79,-2.46,12.4,13.8,3.35,22.9,-5.11
CCSCCC(=O)NS(=O)(=O)c1ccc2c(c1)OCCO2,-2,10.3,-9.92,-1.97,1.23,4.69,9.19,2.39,10.8,-1.85
CCC(CC)C(=O)N1CCC2(C1)CN(c1ccccc1)C(=O)CN2C (stereo not given),-1.78,3.9,-5.2,-8.08,4.86,14.7,-19.6,5.79,0,-2.51
CC1CN(CC(=O)NC2CCCC2)CCN1c1ccc2nncn2n1 (stereo not given),-1.74,12.8,1.41,0.0939,4.1,15.8,12.2,7.18,20.5,-1.24
CN(C)c1ncccc1CNS(=O)(=O)c1ccccc1F,-0.976,15.6,-3.68,-3.17,2.66,13.3,19.8,4.9,11.8,-9.97
CS(=O)(=O)NCC1CCCN(C(=O)c2cc3ccccc3o2)C1 (stereo not given),-0.17,28.6,3.25,3.36,-9.22,15.1,11.5,5.88,23.5,-10.2
CC(=O)c1sc(Nc2ccc(Cl)cn2)nc1C,-2.68,24.7,1.41,1.13,0.913,12.6,24.7,2.9,-37.5,-10.7
CC(C)c1nccn1-c1cccc(C2CCCN(C3CCCC3)C2)n1 (stereo not given),-2.48,6.67,3.65,0.197,0.885,15.6,2.2,6.35,17.5,-23.6
Cc1csc(Nc2nccnc2C2CCCN2C(=O)C(C)C)n1 (stereo not given),1.4,14.7,-6.58,-4.34,-0.885,9.69,5.46,2.12,10,-21.8
